Most compounds without a hit are left out; they make up all but 1.1% or so of the library.
HSV augment = HSV replication enhancement; HSV replication augmentation in cells, fold increase; maximum fold increase; 0.005% of 220,000 active; AID 1956; in the data active means maximum fold increase above about 1.5; inconclusive means no clear call, values can overlap the other calls; tested in PC3 cells
INS promoter inh = TRM-6 insulin promoter activity inhibition; inhibition, % at 2 µM; 0.9% of 130,000 active; TRM-6 cells (human fetal islet line), insulin promoter-eGFP reporter, imaging; reporter expression induced with tamoxifen;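 active means inhibition above the mean plus 3 SD, with well images judged a real hit on visual review, cut at about 60% in these data, passing the limit was not always enough; inconclusive means inhibition over the cutoff but images rejected on review; inactive means inhibition not above the cutoff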
Insulin prom up = MIN6 insulin promoter up-regulation; MIN6 insulin promoter-GFP reporter, high-content imaging; active compounds read high; z-score at 5 µM; 0.3% of 190,000 active;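 active means z-score above 3 at 5 µM with at least 500 cells counted in the well; inconclusive means wells under 500 cells, flagged as cytotoxic or low count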
Efa HMGR inh = blocks class II HMG-CoA reductase of Enterococcus faecalis; purified E. faecalis HMGR, NADPH absorbance 340 nm kinetic; 0.41% of 190,000 active; AID 1066; inhibition, % at 10 µM;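 active means inhibition above a set limit, the median over all tested compounds plus 3 SD, cut at about 9.5% in these data; inconclusive means no clear call, values can overlap the other calls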;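 further: enzyme runs in reverse so mevalonate oxidation gives rising NADPH absorbance; 0% = complete reaction with DMSO and 100% = background rate lacking mevalonate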
* marks the source's active call; other numbers are inactive results; i = inactive; ? = inconclusive; · = no result shown.

SMILES | HSV augment | INS promoter inh | Insulin prom up | Efa HMGR inh
COc1cc2c(cc1NC(=O)c1cc(-c3ccccn3)nc3ccccc13)oc1ccccc12 | i | -61 | -0.19 | -1
O=C(NCc1cccnc1)c1ccc(NC(=O)c2ccco2)cc1 | i | 79* | 1.5 | -3
Cc1nc2c(Cl)cc(Cl)cc2[nH]1 | i | 73* | -0.31 | 3
Nc1nc(CN2CCCCCC2)nc(Nc2ccccc2)n1 | i | 89* | -0.62 | -7
COCc1cc(C)nc(Nc2ccccc2C)c1C#N | i | -408 | 3.3* | -7
Cc1cc(C)n2c(SCc3ccc(Br)cc3)nnc2n1 | i | · | -1.1 | ·
CCOc1ccc(/C=N/n2cc(-c3ccccc3)[nH]c2=S)cc1 | i | · | 0.64 | 11*
C=CCNC(=O)COC(=O)c1ccc(C)c(NC(=O)c2ccco2)c1 | i | 73* | -0.03 | 5
CC1=C(C#N)C(/C=N/OCc2ccc(Cl)cc2)CC(=O)N1 (centres undefined) | i | 83* | 0.11 | 2
Nc1c(S(=O)(=O)c2ccccc2)nnn1-c1ccccc1 | i | 20 | -0.05 | -9
O=C(c1cccs1)N(c1ccc(F)cc1)C1C=CS(=O)(=O)C1 (centres undefined) | i | · | 0.44 | 17*
O=C(Nc1nnc(-c2ccc3c(c2)CCCC3)o1)c1c(F)cccc1F | i | 36 | 0.08 | 10*
COc1ccccc1NC(=O)C1=C(C)NC(SCC(=O)c2ccc(C)cc2)=C(C#N)C1c1ccco1 (centres undefined) | · | 16 | 3.3* | -5
CCc1ccc(NC(=O)CSCc2ccc(C(=O)O)cc2)cc1 | i | · | · | 21*
COc1ccccc1Nc1nc2c(s1)CCC2 | i | · | 0.6 | -1
COC(=O)c1c(NC(=O)CC2SC(N)=NC2=O)sc2c1CCC(C(C)(C)C)C2 (centres undefined) | i | -18 | · | 0
Cc1oc(-c2cccs2)[n+]([O-])c1C | i | · | 1 | -1
CCCc1cc(C(N)=O)c(NC(=O)c2ccoc2C)s1 | i | 76* | -0.34 | 1
O=C(NCC1CCCO1)c1ccc(NS(=O)(=O)c2ccccc2)cc1 (centres undefined) | i | · | 1.8 | -4
Cc1ccc(N=C2NC(=O)/C(=C/c3cn(C)c4ccccc34)S2)cc1C | · | · | 3* | -10
Cc1c(C(=O)C(=O)N2CC=C(c3ccccc3)CC2)c2ccccc2n1C | ? | 48 | 0.38 | -9
CCN1CCN(c2cc(=O)n(Cc3ccc(F)cc3)c(=O)[nH]2)CC1 | i | 78* | -0.42 | -3
O=C(CCCOc1ccc(Cl)cc1Cl)N/N=C/c1ccccc1 | i | -7 | 0.89 | 2
COc1ccc(-n2ncc3c(NCc4ccc5c(c4)OCO5)ncnc32)cc1 | i | 75* | 1.3 | -1
O=C(O)C1CSC(c2ccccc2)N1C(=O)c1ccco1 (centres undefined) | i | 74* | -0.61 | -6
SMILES | HSV augment | INS promoter inh | Insulin prom up | Efa HMGR inh
Cc1nc(S(=O)(=O)Cc2ccccc2Cl)nc2c1CCC2 | i | 73* | 0.71 | 1
Cc1cccc(C)c1Nc1c(-c2ccccn2)nc2ccccn12 | i | 25 | -0.97 | -1
Cc1c(-c2ccccn2)c(=O)[nH]n1-c1ccc(F)cc1 | i | 49 | -0.27 | -3
Cc1nc2c([N+](=O)[O-])c(C)c(C)cc2[nH]1 | i | 57 | -0.12 | -1
CC1CCCCC1NC(=O)c1ccc(S(=O)(=O)NCC2CCCO2)cc1 (centres undefined) | i | 17 | · | -5
Cc1cc(C)c(S(C)(=O)=O)c(N(C)N)n1 | i | 75* | -0.28 | -6
Cc1ccc(C2C=NN(c3ccccc3)C2=O)cc1 (centres undefined) | i | · | -0.35 | 10*
CCOC(=O)C1=C(C)NC(=O)NC1C1CC=CCC1 (centres undefined) | i | -55 | · | -4
Cc1[nH][nH]c(=O)c1C(c1ccc(-c2cccc(Cl)c2)o1)c1c(C)[nH][nH]c1=O | i | · | -0.07 | ·
CN1CCN(C(=S)SCC(=O)Nc2nc(-c3ccccc3)c(-c3ccccc3)o2)CC1 | i | · | 0.65 | -1
CCCc1cc(C(N)=O)c(NC(=O)c2cc(C)on2)s1 | i | -81 | 0.08 | 0
COc1cc(OC)nc(-n2ncc(Br)c(Br)c2=O)n1 | i | · | ? | -2
COc1cccc(CCC(=O)O)c1OC | i | 89* | · | -1
Cc1ccc(S(=O)(=O)/C(C#N)=C/c2c(N3CCC(C(N)=O)CC3)nc3ccccn3c2=O)cc1 | i | -4 | -0.2 | 11*
CCC(=O)N(Cc1ccco1)c1nc(-c2ccccc2)cs1 | i | -136 | 0.48 | -1
COC(=O)c1sc2ccccc2c1-n1cccc1C(=O)C(=O)Nc1ccc(F)cc1 | i | 54 | 5.4* | -2
COc1ccccc1Nc1nc(Cl)c(C=O)s1 | i | · | 3.2* | 0
COc1ccc(CCNC(=O)CSc2ncn[nH]2)cc1 | i | 86* | -0.19 | -2
c1ccc2c(c1)NC(c1ccncc1)n1c-2nc2ccccc21 (centres undefined) | i | 78* | · | -7
CCN1C(=O)CC(N2CCN(c3ccc(C(=O)c4ccncc4)cc3)CC2)C1=O (centres undefined) | i | 70* | 0.02 | -2
CCCN1C(=O)/C(=C/c2ccc(N3CCOCC3)cc2)NC1=S | 1.6* | · | · | 0
CCn1c2ccccc2c2nnc(SCC(=O)Nc3cc(C)on3)nc21 | i | -43 | 4* | 4
CC1Cc2ccccc2N1C(=O)C12CCC(C)(C(=O)C1)C2(C)C (centres undefined) | i | 95* | 0.02 | 0
S=C(Nc1ccc2cn[nH]c2c1)Nc1ccccc1Cl | i | 64* | 0.71 | -1
COc1ccc(CC(NC(C)=O)C(=O)NC2CCN(c3c(Cc4ccccc4)c(C)nc4ncnn34)CC2)c(OC)c1 (centres undefined) | i | 0 | -0.55 | -2
SMILES | HSV augment | INS promoter inh | Insulin prom up | Efa HMGR inh
COc1ccc(NC(=O)/C(C#N)=C/c2ncc([N+](=O)[O-])n2C)c(OC)c1 | i | · | -0.15 | ·
CC(=O)Nc1ccc(NS(=O)(=O)c2ccc(Cl)c(C(=O)O)c2)cc1 | i | 79* | 0.34 | -9
O=C(NCc1ccccc1)C(=O)NCC(c1ccco1)N1CCOCC1 (centres undefined) | i | · | 0.89 | -4
O=C(O)c1cccc2c1C(=O)c1cccc3snc-2c13 | i | · | -0.41 | ·
CCOc1ccc(NC(=O)c2ccccc2OCC(=O)c2ccccc2)cc1 | i | 27 | -0.57 | -1
CCCOc1ccc(C(=O)ON=C2CCN(C)CC2)cc1 | i | 21 | -0.32 | -4
Cn1ccc2c([N+](=O)[O-])cccc2c1=O | i | -21 | -0.19 | -2
CCOC(=O)c1c(C)nc(-c2ccccc2)nc1NC(=O)CC | i | 71* | 2.9 | -9
c1ccc(-c2noc(-c3cccnc3)n2)nc1 | i | 89* | 0.58 | -2

Source: PubChem BioAssay
